Laboratory results published in PubChem BioAssay AID1233 (SRMLSC, 2008).
Entries with a potency or affinity are not part of this list. Calls of active or inactive are those of the source.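 Rule for the calls: active = a dose-response curve fit returns a half-maximal inhibitory concentration, extrapolated values included; inactive = the fit returns no such concentration.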

molecular target: HMG-CoA reductase [Enterococcus faecalis] (UniProt Q9FD70); assay: class II HMG-CoA reductase inhibition potency – biochemical, Enterococcus faecalis, confirmation (AID 1233); settings: purified E. faecalis HMGR, NADPH absorbance 340 nm kinetics; series mostly up to 100 µM

Row | Structure (SMILES) | outcome
1 | O=C(COC(=O)/C=C/c1cn(-c2ccccc2)nc1-c1cccnc1)Nc1ccc(Cl)cc1Cl | inactive
2 | CCOc1ccc(/C=N/NC(=O)CC(=O)Nc2ccc(Cl)c(Cl)c2)cc1 | inactive
3 | CCOC(=O)NC(=O)CN1C(=O)NC(C)(c2ccccc2)C1=O (stereo not drawn) | inactive
4 | CC1(C)CNC(=O)c2sc(NC(=O)c3ccccc3)nc2C1 | inactive
5 | CC(C)NC(=S)N=Nc1c(O)[nH]c2ccc(C(C)C)cc12 | inactive
6 | COC(=O)C1=C(C)Nc2c(c(=O)n(C)c(=O)n2C)C1c1cccnc1 (stereo not drawn) | inactive
7 | CCCC(=O)NC(=S)Nc1ccc(Cl)cn1 | inactive
8 | CCc1nnc(NC(=O)CN2CCN(c3nc(-c4ccccc4)cs3)CC2)s1 | inactive
9 | Cc1ccc(CC(CC(=O)O)C(=O)NC2CCCCC2)cc1 (stereo not drawn) | inactive
10 | CC1CCN(c2cc(N)c(Cl)cc2[N+](=O)[O-])CC1 | inactive
11 | Cc1nc(SCC(=O)N2CC(=O)Nc3ccccc32)c2c(C)c(C)sc2n1 | inactive
12 | COCCCNC(=O)CN(c1cc(Cl)ccc1OC)S(=O)(=O)c1ccc(C)c([N+](=O)[O-])c1 | inactive
13 | Cc1cnc(NC(=O)CSc2nnc(-c3ccc(Cl)cc3Cl)n2N)s1 | inactive
14 | Cc1ccc(-c2cc(C(=O)NCc3ccc4c(c3)OCO4)[nH]n2)c(O)c1C | inactive
15 | COc1ccccc1/C=C/C(=O)OCC(=O)Nc1c(F)cccc1F | inactive
16 | COc1ccc(N2C(=O)CS/C2=C\[N+](=O)[O-])cc1 | inactive
17 | Cn1c(CO)cnc1SCc1ccc(F)cc1 | inactive
18 | COc1ccc(-c2nc(CN3CCCCC3c3cccnc3)c(C)o2)c(F)c1 (stereo not drawn) | inactive
19 | CCCCn1c(=O)c2ccccc2c2ccccc2c1=O | inactive

Row | Structure (SMILES) | outcome
20 | COc1ccc2ccc(=O)oc2c1 | inactive
21 | Cc1ccccc1Nc1nc(N)nc(CN2CCN(Cc3ccc4c(c3)OCO4)CC2)n1 | inactive
22 | CSc1ccccc1C(=O)NCc1ccccc1 | inactive
23 | CC1=CC(C)C(C(=O)O)C(C(=O)O)C1 (stereo not drawn) | inactive
24 | OC(COc1ccc(Cl)cc1)CN1CCCCC1 (stereo not drawn) | inactive
25 | CC(C)OC(=O)CC(NC(=O)OC(C)(C)C)c1ccccc1 (stereo not drawn) | inactive
26 | COn1c(SCc2ccc(C)cc2C)nc2ccccc2c1=O | inactive
27 | CC(C)(C)C1(O)CC(C(F)(F)F)=NN1C(=O)CCCc1ccccc1 (stereo not drawn) | inactive
28 | [O-]C1=N/[N+](=C/c2ccc(Cl)c(Cl)c2)CC1 | inactive
29 | CN(Cc1nc(-c2cnccn2)no1)C1CC(C)(C)NC(C)(C)C1 | inactive
30 | CCOC(=O)C(NC(C)=O)(Nc1ccc(S(=O)(=O)Nc2cc(C)nc(C)n2)cc1)C(F)(F)F (stereo not drawn) | inactive
31 | Cc1ccc(CN(C)CC(=O)Nc2ccc3c(c2)CCC3)cc1 | inactive
32 | Cc1ccc(C)c(N=Cc2ccc(-c3ccc([N+](=O)[O-])cc3)o2)c1 | inactive
33 | COc1ccc(/C=C(/C#N)S(=O)(=O)c2ccc(C)cc2)cc1 | inactive
34 | Cc1noc(C)c1CSc1nc2sc(C)c(C)c2c(=O)n1C1CCCC1 | inactive
35 | Cc1ccc2nc(-c3cc(N)cc(N)c3)oc2c1 | inactive
36 | COc1ccc(Cc2noc(-c3ccccc3)n2)cc1OC | inactive
37 | O=C(Nc1ccc2c(c1)OCO2)c1noc2c1CCCCC2 | inactive
38 | C/C(CC(=O)NC1CCCCC1)=N\NC(=O)COc1ccc(C)cc1Br | inactive
